Here are results for twelve sequences from PMC8384837, “Expanding the binding specificity for RNA recognition by a PUF domain”.

Holding throughout (assay): yeast three-hybrid, YBZ-1, SC-Leu-His + 0.5 mM 3-AT, 4 days
What all share (conditions): tags: N-Gal4 AD-HA kept; label: inside an RPR1-promoter hybrid RNA with tandem MS2 sites; ssRNA

One experiment addresses PUM1 PUF domain R8-AWR (Homo sapiens, UniProt Q14671 828-1176, N1122A;Y1123W;Q1126R). In short, it runs like this: (§1)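 A centromeric plasmid in strain YBZ-1 co-expressed Pumilio-1 PUF domain libraries, randomized at the three base-contacting residues of each repeat, with matching RNA elements; the strain carries a LexA–MS2 coat fusion and a HIS3 reporter. After four days on SC-Leu (input) or SC-Leu-His + 0.5 mM 3-AT (selection), the repeat regions were PCR-amplified and Illumina-sequenced. The interaction score is the log change in variant frequency from input to selection, using log2 and a pseudocount of 1 where absent.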

A further experiment concerns the target PUM1 PUF domain R5-RNP (Homo sapiens, UniProt Q14671 828-1176, C1007R;R1008N;Q1011P). In short, it runs like this:
as §1

The target in a further experiment is PUM1 PUF domain R5-KPM (Homo sapiens, UniProt Q14671 828-1176, C1007K;R1008P;Q1011M). In short, it runs like this:
as §1

The target in another experiment is PUM1 PUF domain R5-NLS (Homo sapiens, UniProt Q14671 828-1176, C1007N;R1008L;Q1011S). In short, it runs like this: as §1
Sequence of PUM1 PUF domain R5-NLS (Q14671 828-1176 C1007N/R1008L/Q1011S): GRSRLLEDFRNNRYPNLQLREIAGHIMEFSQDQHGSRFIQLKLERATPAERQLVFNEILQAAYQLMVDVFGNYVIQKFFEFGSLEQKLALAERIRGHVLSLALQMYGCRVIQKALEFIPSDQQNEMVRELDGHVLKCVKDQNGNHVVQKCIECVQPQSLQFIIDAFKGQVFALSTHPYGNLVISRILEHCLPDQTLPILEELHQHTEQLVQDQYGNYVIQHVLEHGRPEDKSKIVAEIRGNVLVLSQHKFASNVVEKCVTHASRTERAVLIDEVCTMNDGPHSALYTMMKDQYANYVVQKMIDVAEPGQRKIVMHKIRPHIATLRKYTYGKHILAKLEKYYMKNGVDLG
A further experiment concerns the target PUM1 PUF domain R3-CRS (Homo sapiens, UniProt Q14671 828-1176, Q939S). In short, it runs like this:
as §1

A further experiment has as its target PUM1 PUF domain R4-DHM (Homo sapiens, UniProt Q14671 828-1176, N971D;Q975M). In short, it runs like this:
as §1

The target of a further experiment is PUM1 PUF domain R3-GCF (Homo sapiens, UniProt Q14671 828-1176, C935G;R936C;Q939F). In short, it runs like this:
as §1

The next experiment has as its target PUM1 PUF domain R3-TGQ (Homo sapiens, UniProt Q14671 828-1176, C935T;R936G). The gist of the method:
as §1

Another experiment concerns the target PUM1 PUF domain R3-EWT (Homo sapiens, UniProt Q14671 828-1176, C935E;R936W;Q939T). The gist of the method: as §1
The target of a further experiment is PUM1 PUF domain R4-ARV (Homo sapiens, UniProt Q14671 828-1176, N971A;H972R;Q975V). In short, it runs like this: as §1
Sequence of PUM1 PUF domain R4-ARV (Q14671 828-1176 N971A/H972R/Q975V): as the sequence (Q14671 828-1176 C1007N/R1008L/Q1011S) above, with N144A, H145R, Q148V, N180C, L181R, S184Q counted along it
The target of the next experiment is PUM1 PUF domain R3-PHE (Homo sapiens, UniProt Q14671 828-1176, C935P;R936H;Q939E). The gist of the method:
as §1

A further experiment concerns the target PUM1 PUF domain R5-GQK (Homo sapiens, UniProt Q14671 828-1176, C1007G;R1008Q;Q1011K). In short, it runs like this:
as §1

For the next experiment, the target named is PUM1 PUF domain R5-ELW (Homo sapiens, UniProt Q14671 828-1176, C1007E;R1008L;Q1011W). The gist of the method: as §1
Sequence of PUM1 PUF domain R5-ELW (Q14671 828-1176 C1007E/R1008L/Q1011W): as the sequence (Q14671 828-1176 C1007N/R1008L/Q1011S) above, with N180E, S184W counted along it
In a further experiment the target is PUM1 PUF domain R3-YPR (Homo sapiens, UniProt Q14671 828-1176, C935Y;R936P;Q939R). The gist of the method: as §1
Sequence of PUM1 PUF domain R3-YPR (Q14671 828-1176 C935Y/R936P/Q939R): as the sequence (Q14671 828-1176 C1007N/R1008L/Q1011S) above, with C108Y, R109P, Q112R, N180C, L181R, S184Q counted along it
A further experiment deals with PUM1 PUF domain R2-LLL (Homo sapiens, UniProt Q14671 828-1176, N899L;Y900L;Q903L). In short, it runs like this:
as §1

For the next experiment, the target named is PUM1 PUF domain R1-KRG (Homo sapiens, UniProt Q14671 828-1176, S863K;Q867G). The gist of the method: as §1
Sequence of PUM1 PUF domain R1-KRG (Q14671 828-1176 S863K/Q867G): as the sequence (Q14671 828-1176 C1007N/R1008L/Q1011S) above, with S36K, Q40G, N180C, L181R, S184Q counted along it
The next experiment deals with PUM1 PUF domain R1-QRK (Homo sapiens, UniProt Q14671 828-1176, S863Q;Q867K). The gist of the method: as §1
Sequence of PUM1 PUF domain R1-QRK (Q14671 828-1176 S863Q/Q867K): as the sequence (Q14671 828-1176 C1007N/R1008L/Q1011S) above, with S36Q, Q40K, N180C, L181R, S184Q counted along it
Another experiment has as its target PUM1 PUF domain R1-RNR (Homo sapiens, UniProt Q14671 828-1176, S863R;R864N;Q867R). The gist of the method: as §1
A further experiment has as its target PUM1 PUF domain R5-NPE (Homo sapiens, UniProt Q14671 828-1176, C1007N;R1008P;Q1011E). The gist of the method:
as §1

The target of another experiment is PUM1 PUF domain R7-QGR (Homo sapiens, UniProt Q14671 828-1176, S1079Q;N1080G;E1083R). In short, it runs like this:
as §1

Sequence of PUM1 PUF domain R3-CRS (Q14671 828-1176 Q939S): as the sequence (Q14671 828-1176 C1007N/R1008L/Q1011S) above, with Q112S, N180C, L181R, S184Q counted along it
Sequence of PUM1 PUF domain R5-GQK (Q14671 828-1176 C1007G/R1008Q/Q1011K): as the sequence (Q14671 828-1176 C1007N/R1008L/Q1011S) above, with N180G, L181Q, S184K counted along it
Sequence of PUM1 PUF domain R1-RNR (Q14671 828-1176 S863R/R864N/Q867R): as the sequence (Q14671 828-1176 C1007N/R1008L/Q1011S) above, with S36R, R37N, Q40R, N180C, L181R, S184Q counted along it
Sequence of PUM1 PUF domain R8-AWR (Q14671 828-1176 N1122A/Y1123W/Q1126R): as the sequence (Q14671 828-1176 C1007N/R1008L/Q1011S) above, with N180C, L181R, S184Q, N295A, Y296W, Q299R counted along it
Sequence of PUM1 PUF domain R3-EWT (Q14671 828-1176 C935E/R936W/Q939T): as the sequence (Q14671 828-1176 C1007N/R1008L/Q1011S) above, with C108E, R109W, Q112T, N180C, L181R, S184Q counted along it
Sequence of PUM1 PUF domain R3-GCF (Q14671 828-1176 C935G/R936C/Q939F): as the sequence (Q14671 828-1176 C1007N/R1008L/Q1011S) above, with C108G, R109C, Q112F, N180C, L181R, S184Q counted along it
Sequence of PUM1 PUF domain R2-LLL (Q14671 828-1176 N899L/Y900L/Q903L): as the sequence (Q14671 828-1176 C1007N/R1008L/Q1011S) above, with N72L, Y73L, Q76L, N180C, L181R, S184Q counted along it
Sequence of PUM1 PUF domain R7-QGR (Q14671 828-1176 S1079Q/N1080G/E1083R): as the sequence (Q14671 828-1176 C1007N/R1008L/Q1011S) above, with N180C, L181R, S184Q, S252Q, N253G, E256R counted along it
Sequence of PUM1 PUF domain R4-DHM (Q14671 828-1176 N971D/Q975M): as the sequence (Q14671 828-1176 C1007N/R1008L/Q1011S) above, with N144D, Q148M, N180C, L181R, S184Q counted along it
Sequence of PUM1 PUF domain R5-RNP (Q14671 828-1176 C1007R/R1008N/Q1011P): as the sequence (Q14671 828-1176 C1007N/R1008L/Q1011S) above, with N180R, L181N, S184P counted along it
Sequence of PUM1 PUF domain R3-TGQ (Q14671 828-1176 C935T/R936G): as the sequence (Q14671 828-1176 C1007N/R1008L/Q1011S) above, with C108T, R109G, N180C, L181R, S184Q counted along it
Sequence of PUM1 PUF domain R5-NPE (Q14671 828-1176 C1007N/R1008P/Q1011E): as the sequence (Q14671 828-1176 C1007N/R1008L/Q1011S) above, with L181P, S184E counted along it
Sequence of PUM1 PUF domain R5-KPM (Q14671 828-1176 C1007K/R1008P/Q1011M): as the sequence (Q14671 828-1176 C1007N/R1008L/Q1011S) above, with N180K, L181P, S184M counted along it
Sequence of PUM1 PUF domain R3-PHE (Q14671 828-1176 C935P/R936H/Q939E): as the sequence (Q14671 828-1176 C1007N/R1008L/Q1011S) above, with C108P, R109H, Q112E, N180C, L181R, S184Q counted along it

In the case of “GGCUAGAACUAGUGGAUCCCCCGGCGCCCGGCGGCUCGAGCCCGGGUAAGCGUAAAUAGUCUGCAUGCCGCCGGGCGCCAUGCCUGCAGGUCGACUCUAGAAAACAUG”, in the experiment with PUM1 PUF domain R8-AWR, the binding signal is 4.57 log2 enrichment (interaction score).
Regarding “GGCUAGAACUAGUGGAUCCCCCGGCGCCCGGCGGCUCGAGCCCGGGUAAGUGUUAAUAGUCUGCAUGCCGCCGGGCGCCAUGCCUGCAGGUCGACUCUAGAAAACAUG”, the binding signal is 2.93 log2 enrichment (interaction score) in the experiment with PUM1 PUF domain R5-RNP, 3.06 log2 enrichment (interaction score) with PUM1 PUF domain R5-KPM and 6.48 log2 enrichment (interaction score) with PUM1 PUF domain R5-NLS.
For the sequence “GGCUAGAACUAGUGGAUCCCCCGGCGCCCGGCGGCUCGAGCCCGGGUAAGUGUAAAUAGUCUGCAUGCCGCCGGGCGCCAUGCCUGCAGGUCGACUCUAGAAAACAUG”, the binding signal is 3.28 log2 enrichment (interaction score) with PUM1 PUF domain R3-CRS; 5.71 log2 enrichment (interaction score) with PUM1 PUF domain R4-DHM; 3.59 log2 enrichment (interaction score) with PUM1 PUF domain R3-GCF; 4.55 log2 enrichment (interaction score) with PUM1 PUF domain R3-TGQ; 4.49 log2 enrichment (interaction score) with PUM1 PUF domain R8-AWR; 4.31 log2 enrichment (interaction score) in the experiment with PUM1 PUF domain R3-EWT. Moreover, the binding signal with PUM1 PUF domain R4-ARV is 4.56 log2 enrichment (interaction score); in the experiment with PUM1 PUF domain R3-PHE, 4.47 log2 enrichment (interaction score); in the experiment with PUM1 PUF domain R5-GQK, 2.37 log2 enrichment (interaction score); in the experiment with PUM1 PUF domain R5-ELW, 2.28 log2 enrichment (interaction score).
In the case of “GGCUAGAACUAGUGGAUCCCCCGGCGCCCGGCGGCUCGAGCCCGGGUAAGUGUACAUAGUCUGCAUGCCGCCGGGCGCCAUGCCUGCAGGUCGACUCUAGAAAACAUG”, the binding signal with PUM1 PUF domain R4-ARV was 0.8 log2 enrichment (interaction score).
Regarding “GGCUAGAACUAGUGGAUCCCCCGGCGCCCGGCGGCUCGAGCCCGGGUAAGUGUAAGUAGUCUGCAUGCCGCCGGGCGCCAUGCCUGCAGGUCGACUCUAGAAAACAUG”, the binding signal in the experiment with PUM1 PUF domain R3-CRS was 2.6 log2 enrichment (interaction score); with PUM1 PUF domain R3-YPR it was 3.45 log2 enrichment (interaction score); in the experiment with PUM1 PUF domain R3-EWT, 4.76 log2 enrichment (interaction score).
Take “GGCUAGAACUAGUGGAUCCCCCGGCGCCCGGCGGCUCGAGCCCGGGUAAGUGUAAAGAGUCUGCAUGCCGCCGGGCGCCAUGCCUGCAGGUCGACUCUAGAAAACAUG”: the binding signal with PUM1 PUF domain R2-LLL is 3.06 log2 enrichment (interaction score).
For “GGCUAGAACUAGUGGAUCCCCCGGCGCCCGGCGGCUCGAGCCCGGGUAAGUGUAAAUCGUCUGCAUGCCGCCGGGCGCCAUGCCUGCAGGUCGACUCUAGAAAACAUG”, the figures for the binding signal in the experiment with PUM1 PUF domain R1-KRG, in the experiment with PUM1 PUF domain R1-QRK and with PUM1 PUF domain R1-RNR were 2.86 log2 enrichment (interaction score), 4.66 log2 enrichment (interaction score) and 4.17 log2 enrichment (interaction score), respectively.
For the sequence “GGCUAGAACUAGUGGAUCCCCCGGCGCCCGGCGGCUCGAGCCCGGGUAAGUGUGAAUAGUCUGCAUGCCGCCGGGCGCCAUGCCUGCAGGUCGACUCUAGAAAACAUG”, the binding signal with PUM1 PUF domain R5-NPE was 4.36 log2 enrichment (interaction score).
Take “GGCUAGAACUAGUGGAUCCCCCGGCGCCCGGCGGCUCGAGCCCGGGUAAGUGUAAAUUGUCUGCAUGCCGCCGGGCGCCAUGCCUGCAGGUCGACUCUAGAAAACAUG”: the binding signal with PUM1 PUF domain R1-KRG is 1.23 log2 enrichment (interaction score); with PUM1 PUF domain R1-RNR, 4.23 log2 enrichment (interaction score).
In the case of “GGCUAGAACUAGUGGAUCCCCCGGCGCCCGGCGGCUCGAGCCCGGGUAAGUUUAAAUAGUCUGCAUGCCGCCGGGCGCCAUGCCUGCAGGUCGACUCUAGAAAACAUG”, the binding signal with PUM1 PUF domain R7-QGR was 2.75 log2 enrichment (interaction score).
On to “GGCUAGAACUAGUGGAUCCCCCGGCGCCCGGCGGCUCGAGCCCGGGUAAGUGUAAUUAGUCUGCAUGCCGCCGGGCGCCAUGCCUGCAGGUCGACUCUAGAAAACAUG”, for which the binding signal with PUM1 PUF domain R3-CRS is 0.43 log2 enrichment (interaction score); in the experiment with PUM1 PUF domain R3-YPR, 0.67 log2 enrichment (interaction score).
Consider “GGCUAGAACUAGUGGAUCCCCCGGCGCCCGGCGGCUCGAGCCCGGGUAAGUGUCAAUAGUCUGCAUGCCGCCGGGCGCCAUGCCUGCAGGUCGACUCUAGAAAACAUG”, for which the binding signal in the experiment with PUM1 PUF domain R5-GQK was 2.24 log2 enrichment (interaction score).
